Laboratory results: ChEMBL document CHEMBL3988442, “University of Dundee, Small-Polar-MMV Screening Library” (2021)
For some of these results: Results with a measured potency or affinity are listed apart.

Tests used:
Parameters in all cases: scale not given: direction of the effect not stated beside the values
[1] = molecular target: Protein translocase subunit SecA (Escherichia coli (strain K12)) (UniProt P10408); assay: Assay to Identify E. coli SecA ATPase Inhibitors; format: functional; conditions: 30 µM
[2] = molecular target: T1, Ubiquitin-activating enzyme e1, putative (Leishmania donovani (strain BPK282A1)) (UniProt E9BSI1); assay: Leishmania donovani Ubiquitin Activating Enzyme (LdE1); format: functional; conditions: 30 µM
T1 sequence (whole entry): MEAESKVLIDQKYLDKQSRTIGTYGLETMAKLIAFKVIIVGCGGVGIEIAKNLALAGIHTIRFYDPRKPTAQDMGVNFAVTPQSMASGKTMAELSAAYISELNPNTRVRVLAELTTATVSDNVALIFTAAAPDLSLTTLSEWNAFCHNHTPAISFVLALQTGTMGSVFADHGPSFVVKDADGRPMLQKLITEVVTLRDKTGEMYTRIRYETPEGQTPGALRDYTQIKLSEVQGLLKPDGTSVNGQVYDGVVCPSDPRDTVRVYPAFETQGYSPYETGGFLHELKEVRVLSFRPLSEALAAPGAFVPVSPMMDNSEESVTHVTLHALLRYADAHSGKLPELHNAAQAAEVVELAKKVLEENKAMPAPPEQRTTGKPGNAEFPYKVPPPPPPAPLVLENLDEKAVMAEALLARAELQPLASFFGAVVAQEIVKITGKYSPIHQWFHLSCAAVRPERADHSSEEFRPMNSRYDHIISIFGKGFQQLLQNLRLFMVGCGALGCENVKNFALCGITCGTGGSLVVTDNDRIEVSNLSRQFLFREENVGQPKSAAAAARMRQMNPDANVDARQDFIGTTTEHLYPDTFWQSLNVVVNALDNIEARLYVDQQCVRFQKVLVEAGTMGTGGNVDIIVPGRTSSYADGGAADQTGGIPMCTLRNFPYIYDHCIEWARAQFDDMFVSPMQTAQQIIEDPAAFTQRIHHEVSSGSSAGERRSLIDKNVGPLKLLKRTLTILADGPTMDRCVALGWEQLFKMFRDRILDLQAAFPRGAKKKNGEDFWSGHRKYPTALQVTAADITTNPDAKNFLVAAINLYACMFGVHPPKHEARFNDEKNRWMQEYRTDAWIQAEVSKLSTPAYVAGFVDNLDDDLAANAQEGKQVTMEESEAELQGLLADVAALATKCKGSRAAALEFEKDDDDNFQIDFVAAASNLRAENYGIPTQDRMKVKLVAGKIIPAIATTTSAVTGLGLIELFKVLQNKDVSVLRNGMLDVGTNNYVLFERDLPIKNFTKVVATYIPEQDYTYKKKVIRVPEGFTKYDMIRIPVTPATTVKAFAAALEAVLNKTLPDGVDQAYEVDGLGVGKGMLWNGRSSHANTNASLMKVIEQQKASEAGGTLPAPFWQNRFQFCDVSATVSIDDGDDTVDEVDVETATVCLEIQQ

[3] = molecular target: AMP-activated protein kinase, AMPK (Homo sapiens) (UniProt P54646+O43741+P54619+Q9UGJ0+Q9Y478+Q13131+Q9UGI9); assay: AMP-dependent Kinase enzyme assay. An in vitro enzyme assay that detects ADP turnover that is directly proportional to AMPK activity. This uses naive AMPK that is activated during the assay with MK-8722; format: functional; conditions: 30 µM
[4] = molecular target: Sialic acid-binding Ig-like lectin 9 (Homo sapiens) (UniProt Q9Y336); assay: Hs-Siglec9 ALPHAscreen SOP 20170721; conditions: 10 µM
Trypanosoma cruzi = assay: Trypanosoma cruzi phosphomannomutase and mannose-1-phosphate guanylyltransferase assay; format: functional; conditions: 10 µM
[5] = molecular target: T2, Arginase-2, mitochondrial (Homo sapiens) (UniProt P78540); assay: in vitro enzyme assay to detect the production of urea directly proportional to the activity of Arginase II; format: functional; conditions: 33.3 µM; note: in the data most compounds retested in dose-response had high values
T2 sequence (whole entry): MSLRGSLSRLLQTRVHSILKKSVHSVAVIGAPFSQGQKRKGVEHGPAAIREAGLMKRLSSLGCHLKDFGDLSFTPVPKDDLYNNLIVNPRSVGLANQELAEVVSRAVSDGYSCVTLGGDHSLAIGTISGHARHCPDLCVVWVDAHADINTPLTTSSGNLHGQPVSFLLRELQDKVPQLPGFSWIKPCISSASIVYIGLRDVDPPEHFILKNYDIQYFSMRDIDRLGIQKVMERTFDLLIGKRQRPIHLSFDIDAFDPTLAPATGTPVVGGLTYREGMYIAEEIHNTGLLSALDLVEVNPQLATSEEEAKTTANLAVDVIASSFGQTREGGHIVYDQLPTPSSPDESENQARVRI

[6] = molecular target: T3, Proteasome subunit beta (Trypanosoma cruzi) (UniProt O96673); assay: Trypanosoma cruzi proteasome chymotrypsin-like activity (TcProtChymo) assay.; note: in the data most compounds retested in dose-response had high values; format: functional; conditions: 9.37 µM
T3 sequence (whole entry): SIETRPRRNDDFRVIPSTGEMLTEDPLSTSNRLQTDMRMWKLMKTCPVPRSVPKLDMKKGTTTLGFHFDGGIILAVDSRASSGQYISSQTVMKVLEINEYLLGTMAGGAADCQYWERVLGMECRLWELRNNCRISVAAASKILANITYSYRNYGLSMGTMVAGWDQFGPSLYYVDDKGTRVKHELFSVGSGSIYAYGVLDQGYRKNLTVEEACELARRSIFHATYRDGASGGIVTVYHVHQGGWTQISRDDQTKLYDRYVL

Homo sapiens = organism: Homo sapiens; assay: To identify inhibition of the IFN signalling (Jak-Stat) pathway via expression of an eGFP reporter gene under the control of an IFN-stimulated response element (ISRE) containing MxA promoter.; format: functional; conditions: 30 µM
[7] = molecular target: T4, Tyrosyl-tRNA synthetase, putative (Trypanosoma cruzi (strain CL Brener)) (UniProt Q4DSP6); assay: Trypanosoma cruzi tyrosyl tRNA synthetase (TcYRS) _High Tyrosine SOP; format: functional; conditions: 30 µM; note: in the data most compounds retested in dose-response had high values
T4 sequence (whole entry): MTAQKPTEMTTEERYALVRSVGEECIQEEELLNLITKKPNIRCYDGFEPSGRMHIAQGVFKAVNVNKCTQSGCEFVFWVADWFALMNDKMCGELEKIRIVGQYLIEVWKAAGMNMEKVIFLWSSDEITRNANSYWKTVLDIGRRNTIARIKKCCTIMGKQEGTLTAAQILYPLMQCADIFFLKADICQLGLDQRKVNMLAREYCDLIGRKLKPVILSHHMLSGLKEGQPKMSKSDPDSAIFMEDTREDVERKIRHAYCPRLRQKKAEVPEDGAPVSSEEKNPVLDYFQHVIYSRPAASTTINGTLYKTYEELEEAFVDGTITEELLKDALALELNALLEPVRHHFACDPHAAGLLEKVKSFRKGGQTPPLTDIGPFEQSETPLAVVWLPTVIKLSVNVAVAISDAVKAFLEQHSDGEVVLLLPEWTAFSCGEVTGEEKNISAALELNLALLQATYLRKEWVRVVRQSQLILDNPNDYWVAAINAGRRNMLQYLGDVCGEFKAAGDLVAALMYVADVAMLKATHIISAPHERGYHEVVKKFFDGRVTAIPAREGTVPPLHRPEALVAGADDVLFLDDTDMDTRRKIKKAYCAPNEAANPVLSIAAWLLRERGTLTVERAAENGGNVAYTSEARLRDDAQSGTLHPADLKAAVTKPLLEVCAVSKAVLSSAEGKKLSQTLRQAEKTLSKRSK

[8] = molecular target: T4, Tyrosyl-tRNA synthetase, putative (Trypanosoma cruzi (strain CL Brener)); assay: Trypanosoma cruzi tyrosyl tRNA synthetase (TcYRS) SOP; format: functional; conditions: 30 µM
[9] = molecular target: Chromo domain-containing protein 1 (Saccharomyces cerevisiae (strain ATCC 204508 / S288c) (Baker's yeast)) (UniProt P32657); assay: ScCHD-1 Enzyme Inhibition Assay; format: functional; conditions: 30 µM; note: in the data most compounds retested in dose-response had high values
Sequence of Chromo domain-containing protein 1 (Saccharomyces cerevisiae (strain ATCC 204508 / S288c) (Baker's yeast)) (P32657 whole entry, the tested form may be a part): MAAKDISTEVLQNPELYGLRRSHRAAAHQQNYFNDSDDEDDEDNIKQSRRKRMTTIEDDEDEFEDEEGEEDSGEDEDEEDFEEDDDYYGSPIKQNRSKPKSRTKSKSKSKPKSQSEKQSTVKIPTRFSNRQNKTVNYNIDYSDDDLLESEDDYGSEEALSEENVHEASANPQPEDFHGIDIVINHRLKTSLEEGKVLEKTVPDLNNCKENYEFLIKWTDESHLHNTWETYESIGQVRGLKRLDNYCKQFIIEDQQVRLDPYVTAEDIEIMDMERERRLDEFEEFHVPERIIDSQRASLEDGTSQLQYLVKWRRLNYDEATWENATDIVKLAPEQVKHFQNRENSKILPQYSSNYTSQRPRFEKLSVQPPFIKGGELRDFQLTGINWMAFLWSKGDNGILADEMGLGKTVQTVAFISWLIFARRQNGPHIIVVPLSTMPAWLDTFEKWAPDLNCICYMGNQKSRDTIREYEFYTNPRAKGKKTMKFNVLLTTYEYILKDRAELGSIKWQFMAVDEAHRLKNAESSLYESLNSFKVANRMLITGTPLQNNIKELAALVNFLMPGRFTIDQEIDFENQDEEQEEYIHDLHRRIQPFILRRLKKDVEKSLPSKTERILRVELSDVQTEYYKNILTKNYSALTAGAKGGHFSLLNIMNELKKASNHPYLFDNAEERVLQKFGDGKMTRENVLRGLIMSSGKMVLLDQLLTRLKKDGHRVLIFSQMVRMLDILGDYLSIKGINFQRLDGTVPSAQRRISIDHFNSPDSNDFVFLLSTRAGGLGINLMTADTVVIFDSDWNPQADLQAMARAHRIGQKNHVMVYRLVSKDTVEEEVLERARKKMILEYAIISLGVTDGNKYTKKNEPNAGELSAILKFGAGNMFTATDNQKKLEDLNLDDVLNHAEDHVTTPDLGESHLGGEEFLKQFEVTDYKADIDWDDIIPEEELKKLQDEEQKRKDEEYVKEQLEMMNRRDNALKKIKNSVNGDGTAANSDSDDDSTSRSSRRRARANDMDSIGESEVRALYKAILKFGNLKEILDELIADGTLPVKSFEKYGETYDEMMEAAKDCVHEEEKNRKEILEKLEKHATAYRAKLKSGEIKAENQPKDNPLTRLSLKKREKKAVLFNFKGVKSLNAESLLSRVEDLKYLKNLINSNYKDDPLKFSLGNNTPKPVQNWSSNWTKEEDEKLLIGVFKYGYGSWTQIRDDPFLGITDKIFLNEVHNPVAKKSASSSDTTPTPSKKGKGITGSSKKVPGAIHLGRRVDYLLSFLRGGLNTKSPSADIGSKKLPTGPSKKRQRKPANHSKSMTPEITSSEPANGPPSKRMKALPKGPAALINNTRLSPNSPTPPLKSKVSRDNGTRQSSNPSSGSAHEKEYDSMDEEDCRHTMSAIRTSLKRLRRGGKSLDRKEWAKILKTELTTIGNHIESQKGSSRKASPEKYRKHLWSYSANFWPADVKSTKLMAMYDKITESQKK

Sequence of Protein translocase subunit SecA (Escherichia coli (strain K12)) (P10408 whole entry): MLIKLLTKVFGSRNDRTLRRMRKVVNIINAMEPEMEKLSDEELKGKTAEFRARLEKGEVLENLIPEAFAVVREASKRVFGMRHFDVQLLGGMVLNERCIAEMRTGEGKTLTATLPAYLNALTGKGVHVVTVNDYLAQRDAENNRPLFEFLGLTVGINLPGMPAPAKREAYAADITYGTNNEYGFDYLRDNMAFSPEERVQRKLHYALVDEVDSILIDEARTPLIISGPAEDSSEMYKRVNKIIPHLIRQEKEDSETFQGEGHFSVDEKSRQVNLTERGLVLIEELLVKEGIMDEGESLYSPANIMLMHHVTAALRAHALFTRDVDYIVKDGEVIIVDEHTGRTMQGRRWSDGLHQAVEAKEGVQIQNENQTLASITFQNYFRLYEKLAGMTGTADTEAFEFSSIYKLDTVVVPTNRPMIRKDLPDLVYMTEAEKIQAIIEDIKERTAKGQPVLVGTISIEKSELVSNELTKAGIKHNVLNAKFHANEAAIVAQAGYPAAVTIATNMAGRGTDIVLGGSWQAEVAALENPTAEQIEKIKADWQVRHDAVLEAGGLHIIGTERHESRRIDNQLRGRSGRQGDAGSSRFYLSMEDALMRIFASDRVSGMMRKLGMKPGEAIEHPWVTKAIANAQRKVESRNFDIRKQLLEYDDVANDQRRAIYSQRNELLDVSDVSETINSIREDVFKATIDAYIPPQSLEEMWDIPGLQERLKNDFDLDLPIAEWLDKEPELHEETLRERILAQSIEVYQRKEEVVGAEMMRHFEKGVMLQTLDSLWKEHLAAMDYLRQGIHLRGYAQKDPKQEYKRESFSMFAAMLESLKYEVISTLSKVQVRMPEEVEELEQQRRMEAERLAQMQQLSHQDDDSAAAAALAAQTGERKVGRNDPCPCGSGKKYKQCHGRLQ
Sequence of Sialic acid-binding Ig-like lectin 9 (Homo sapiens) (Q9Y336 whole entry): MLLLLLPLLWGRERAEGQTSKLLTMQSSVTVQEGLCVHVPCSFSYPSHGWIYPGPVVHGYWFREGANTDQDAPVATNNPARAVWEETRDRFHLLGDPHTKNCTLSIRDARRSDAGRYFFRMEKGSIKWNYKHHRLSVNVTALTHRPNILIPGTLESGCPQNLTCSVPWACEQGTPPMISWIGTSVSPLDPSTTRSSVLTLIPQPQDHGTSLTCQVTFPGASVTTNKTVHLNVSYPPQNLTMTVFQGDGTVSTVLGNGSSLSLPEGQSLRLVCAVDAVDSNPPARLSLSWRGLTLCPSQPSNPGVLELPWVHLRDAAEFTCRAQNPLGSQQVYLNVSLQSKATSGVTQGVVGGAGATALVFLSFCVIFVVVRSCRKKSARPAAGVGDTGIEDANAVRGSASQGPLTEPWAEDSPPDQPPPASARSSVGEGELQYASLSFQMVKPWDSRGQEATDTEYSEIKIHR

| SMILES | Percent Effect [1] | Percent Effect [2] | Percent Effect [3] | Percent Effect [4] | Percent Effect (Trypanosoma cruzi) | Percent Effect [5] | Percent Effect [6] | Percent Effect (Homo sapiens) | Percent Effect [7] | Percent Effect [8] | Percent Effect [9] |
| --- | --- | --- | --- | --- | --- | --- | --- | --- | --- | --- | --- |
| Cn1cc(CN2CCc3c(nc(-c4ccccn4)[nH]c3=O)C2)cn1 | -4.53% | 2.67% | 8.84% | 5.72% | -2.56% | -1.17% | 6.78% | -0.565% | 12.8% | 19.2% | -1.71% |
| Cc1cc(CN2CCN(CCOc3cccc(C#N)c3)CC2)no1 | -2.32% | 15.8% | -0.384% | -11.5% | -1.4% | 1.44% | 10.6% | 3.18% | 5.42% | 23.5% | -5.93% |
| Cc1ccccc1C(=O)N1CCC(n2nnc3cc(F)ccc32)CC1 | -4.02% | 5.33% | 12% | 0.882% | -3.35% | 1.17% | 5.02% | 7.34% | 4.25% | 11.5% | -5% |
| CN1CCCC1CNC(=O)CCCOCc1ccccc1 (stereo unspecified) | -4.32% | 2.63% | 1.84% | 9.93% | 2.44% | 2.3% | -4.01% | -1.82% | 5.39% | 7.32% | 6% |
| CNCC(=O)N1CCCC(c2cccc(Nc3nc(C)cc(C)n3)n2)C1 (stereo unspecified) | -3.22% | 28.4% | 6.16% | -10.1% | 3.56% | -5.34% | 14.3% | 22% | 3.23% | 11.7% | -21.5% |
| CN1CCC(NC(=O)NCCNc2ccccn2)CC1 | -2.67% | 16.2% | -6.97% | 16.2% | 4.92% | 3.14% | 16.5% | 5.52% | 3.96% | 15.8% | -6.11% |
| Cn1ccnc1C(NCc1csc(Br)c1)c1ccccc1 (stereo unspecified) | -4.88% | 21.6% | 3.42% | 17.4% | 4.92% | 1.66% | 13.8% | 12.7% | 12.9% | 30.5% | -7.11% |
| Cn1ccc(C(=O)N2CCN(c3cc(C#N)ccn3)CC2)cc1=O | -6.91% | 13.5% | -11.9% | 26.1% | 4.06% | -5.61% | 7.21% | 6.78% | 5.42% | 13.6% | -17.3% |
| Cc1nnc2n1CCN(CCOc1ccccc1)C2 | -2.71% | -1.27% | 9.45% | -0.787% | -0.308% | 3.66% | 3.43% | 0.176% | 2.08% | 0% | -7.58% |
| Cc1nc(C)n(CC2CCCN2CCOc2ccc(C#N)cc2)n1 (stereo unspecified) | -3.7% | 2.53% | -2.42% | 10.4% | 7.27% | 1.9% | 1.06% | 17.9% | 6.4% | 11.4% | -5.17% |
| O=C(c1cscn1)N1C[C@@H]2[C@@H](C1)OCC(=O)N2CC1CCCC1 | -1.51% | -54.5% | 1.15% | 6.36% | -5.01% | -8.28% | 16.5% | 0.71% | -87.1% | -147% | -3.29% |
